Data on 67 compounds can be found in the antibiotic and cytotoxicity screens of Wong et al. (2023).

Among all 39,000 compounds or so, about 1,500 (3.8%) were called active. The sample holds actives, similar compounds and a random draw of the others, so the mix is not that of the screen.

For this assay, the system named is HSkMC (human skeletal muscle cells). Put plainly: cytotoxicity call (relative viability < 0.9). The settings on record: 10 µM.
In the case of `COc1ccc(S(=O)(=O)Nc2ccc3c(c2)C(=O)N([C@@H](C)CO)C[C@H](C)[C@@H](CN(C)Cc2ccc(Cl)c(Cl)c2)OCCCC[C@H](C)O3)cc1`, the cytotoxicity call is “inactive”.

Regarding `COCC(=O)N(C)C[C@H]1Oc2cc(C#CC(C)(C)O)ccc2S(=O)(=O)N([C@@H](C)CO)C[C@H]1C`, the cytotoxicity call was “inactive”. Then `Cc1noc(C)c1S(=O)(=O)Nc1ccc2c(c1)CC(=O)N([C@H](C)CO)C[C@H](C)[C@@H](CN(C)Cc1ccc(-c3ccccc3)cc1)O2`, with “active”; and `COc1cccc2c1C(=O)c1c(O)c3c(c(O)c1C2=O)C[C@](O)(C(=O)CO)C[C@H]3O[C@H]1C[C@@H](N)[C@@H](O)[C@@H](C)O1`, with “active”; and `Cc1noc(C)c1NC(=O)Nc1ccc2c(c1)C(=O)N([C@H](C)CO)C[C@@H](C)[C@H](CN(C)CC1CC1)OCCCC[C@@H](C)O2`, with “inactive”.

Take `CCCNC(=O)N(C)C[C@@H]1Oc2cc(C#Cc3cccc(F)c3)ccc2S(=O)(=O)N([C@@H](C)CO)C[C@@H]1C`: the cytotoxicity call was “inactive”.

`COc1ccc(S(=O)(=O)N(C)C[C@@H]2Oc3ncc(C#CC(C)(C)O)cc3C(=O)N([C@H](C)CO)C[C@@H]2C)cc1`: the cytotoxicity call is “inactive”. As to `Cc1ccc(S(=O)(=O)Nc2ccc3c(c2)C(=O)N([C@H](C)CO)C[C@@H](C)[C@H](CN(C)Cc2ccc(C(F)(F)F)cc2)OCCCC[C@H](C)O3)cc1`, the cytotoxicity call was “active”.

As to `COCC(=O)N1CC[C@]2(CC1)CN(Cc1cccc(c1)OC)[C@H](CO)c1c2c2ccc(cc2n1C)OC`, the cytotoxicity call was “inactive”. Consider `C[C@@H]1CCCCO[C@@H](CN(C)Cc2ccc(C(=O)O)cc2)[C@@H](C)CN([C@@H](C)CO)C(=O)c2cc(NC(=O)Nc3ccc(C(F)(F)F)cc3)ccc2O1`, for which the cytotoxicity call is “inactive”. For the compound `C[C@H]1COC(=O)[C@H](NC(=O)OCC2c3ccccc3-c3ccccc32)CC=CC[C@@H](CC(=O)NCCO)C(=O)N1`, the cytotoxicity call is “inactive”. For the compound `C[C@@H]1CCCCO[C@@H](CN(C)CC2CCCCC2)[C@@H](C)CN([C@H](C)CO)C(=O)c2cc(NC(=O)Nc3ccc4c(c3)OCO4)ccc2O1`, the cytotoxicity call is “inactive”.

Regarding `COc1ccc(NC(=O)N(C)C[C@H]2OCCCC[C@H](C)Oc3ccc(NC(=O)c4ccccc4)cc3C(=O)N([C@@H](C)CO)C[C@@H]2C)cc1`, the cytotoxicity call is “inactive”. As for `Cc1noc(C)c1S(=O)(=O)Nc1cccc2c1O[C@@H](CN(C)C(=O)Nc1ccc3c(c1)OCO3)[C@@H](C)CN([C@@H](C)CO)C2=O`, the entry is “inactive”; as for `C[C@@H]1CN([C@@H](C)CO)C(=O)c2cc(NC(=O)CCC(F)(F)F)ccc2O[C@@H](C)CCCCO[C@H]1CN(C)C(=O)Nc1ccccc1`, “inactive”.

As to `C[C@H](CO)N1C[C@H](C)[C@H](CN(C)S(=O)(=O)c2ccccc2)Oc2ccc(NC(=O)CCN3CCOCC3)cc2CC1=O`, the cytotoxicity call is “inactive”. Then `C[C@H]1CN([C@@H](C)CO)C(=O)Cc2cc(NC(=O)C3CCCCC3)ccc2O[C@@H]1CN(C)Cc1ccc(C(F)(F)F)cc1`, with “inactive”.

Turning to `C[C@@H]1CN([C@@H](C)CO)C(=O)c2cc(NC(=O)Nc3ccc(F)cc3)ccc2O[C@H]1CN(C)Cc1ccc(Oc2ccccc2)cc1`, the cytotoxicity call was “inactive”. Then `C[C@@H]1CN([C@@H](C)CO)C(=O)c2cccc(NC(=O)C3CC3)c2O[C@@H]1CN(C)S(=O)(=O)c1ccc(F)cc1`, with “inactive”; and `Cc1ccc(S(=O)(=O)N(C)C[C@@H]2Oc3ccc(NC(=O)Nc4ccc(C(F)(F)F)cc4)cc3CC(=O)N([C@H](C)CO)C[C@H]2C)cc1`, with “inactive”; and `CC(C)n1c(C=CC(O)CC(O)CC(=O)[O-])c(-c2ccc(F)cc2)c2ccccc21.[Na+]` (centres undefined), with “inactive”.

For `COc1ccc(NC(=O)Nc2ccc3c(c2)C(=O)N([C@@H](C)CO)C[C@@H](C)[C@@H](CN(C)Cc2ccc(C(F)(F)F)cc2)O3)cc1`, the cytotoxicity call was “inactive”. `Cc1ccc(S(=O)(=O)N[C@@H](Cc2ccccc2)C(=O)NCCn2cc(CCC(=O)NO)nn2)cc1`: the cytotoxicity call was “inactive”. Take `Cn1cncc1CN1CCO[C@]2(COCCN(S(C)(=O)=O)C2)C1`: the cytotoxicity call is “inactive”. Then `C[C@@H]1CN([C@H](C)CN(C)C)C(=O)c2cc(NC(=O)Cc3cn(C)c4ccccc34)ccc2O[C@H]1CN(C)S(=O)(=O)c1ccc(Cl)cc1`, with “active”; and `CC1(C)C=Cc2c(c3c(c4c(=O)c(-c5ccc(O)c(O)c5)coc24)OC(C)(C)CC3)O1`, with “inactive”. Then `Cc1cc(O)n(C[C@H]2CCCO2)c(=O)c1C#N`, with “inactive”; and `COc1ccc(S(=O)(=O)N(C)C[C@H]2OCCCC[C@@H](C)Oc3ccc(NC(=O)Nc4ccc(C(F)(F)F)cc4)cc3C(=O)N([C@@H](C)CO)C[C@@H]2C)cc1`, with “active”; and `COCCOC(=O)N1C(=O)[C@@]2(c3cc(C#Cc4ccc(OC)cc4)ccc31)[C@H](c1ccc(OCCO)cc1)N1[C@H](c3ccccc3)[C@H](c3ccccc3)OC(=O)[C@H]1[C@@H]2C(N)=O`, with “inactive”. Then `CC(C)Cn1cnc2c1c(=O)n(C)c(=O)n2C`, with “inactive”; and `CCOC(=O)[C@H]1C/C=C/C[C@H](C(=O)OCC)C(=O)O[C@H]2[C@@H](OC)O[C@H](CO)[C@@H](OC(=O)Nc3ccc(Br)cc3)[C@@H]2OC1=O`, with “active”; and `C=CCN(C(=O)[C@H]1N(CCOCCO)C(=O)[C@H]2[C@H](C(=O)O)[C@@H]3C=C[C@@]21O3)c1ccc(OC)cc1`, with “inactive”. Turning to `C[C@@H]1CCCCO[C@H](CN(C)Cc2ccc(Cl)c(Cl)c2)[C@H](C)CN([C@@H](C)CO)C(=O)c2cc(NC(=O)Cc3ccccc3)ccc2O1`, the cytotoxicity call was “inactive”. Then `C[C@H](CO)N1C[C@H](C)[C@@H](CN(C)C(=O)CCCN(C)C)OCCCC[C@H](C)Oc2ccc(NC(=O)Nc3ccc(C(F)(F)F)cc3)cc2C1=O`, with “inactive”; and `C[C@@H]1CN([C@@H](C)CO)C(=O)Cc2cc(NS(=O)(=O)c3ccc(F)cc3)ccc2O[C@H]1CN(C)S(=O)(=O)c1cn(C)cn1`, with “inactive”; and `N#Cc1ccc(-c2cccs2)nc1`, with “inactive”. As for `C[C@@H]1CCCCO[C@@H](CN(C)Cc2ccc(C(F)(F)F)cc2)[C@@H](C)CN([C@@H](C)CO)C(=O)c2cc(NC(=O)Cc3ccccc3)ccc2O1`, the entry is “inactive”. Then `COc1ccc2c3c(n(c2c1)C)[C@H](CO)N(C[C@]13CCN(CC1)C(=O)c1ccccc1)C(=O)Nc1ccccc1F`, with “active”. With `C[C@H](CO)N1C[C@H](C)[C@@H](CN(C)Cc2ccc(C(=O)O)cc2)Oc2ccc(NC(=O)Nc3ccc(C(F)(F)F)cc3)cc2C1=O`, the cytotoxicity call is “inactive”.

For `COc1ccc(NC(=O)Nc2ccc3c(c2)C(=O)N([C@@H](C)CO)C[C@H](C)[C@@H](CN(C)Cc2ccc(C(F)(F)F)cc2)O3)cc1`, the cytotoxicity call was “inactive”. As for `COc1ccccc1S(=O)(=O)N[C@H]1C=C[C@H](CC(=O)N2CCN(C)CC2)O[C@@H]1CO`, the entry is “inactive”.

Take `C[C@H](CO)N1C[C@H](C)[C@@H](CN(C)C(=O)Nc2ccccc2)Oc2ccc(NC(=O)CCCCCC(=O)Nc3ccccc3N)cc2C1=O`: the cytotoxicity call was “inactive”. As for `C[C@H](CO)N1C[C@H](C)[C@H](CN(C)Cc2ccc(C(F)(F)F)cc2)OCCCC[C@H](C)Oc2ccc(NS(=O)(=O)c3ccccc3)cc2C1=O`, the entry is “inactive”; as for `C[C@H]1CN([C@@H](C)CO)C(=O)c2cc(-c3cccnc3)cnc2O[C@@H]1CN(C)Cc1ccc(-c2ccccc2)cc1`, “inactive”; as for `CCCN(C)C[C@H]1OCCCC[C@H](C)Oc2ccc(NS(=O)(=O)c3cn(C)cn3)cc2C(=O)N([C@H](C)CO)C[C@H]1C`, “inactive”. As for `Cc1noc(C)c1NC(=O)Nc1ccc2c(c1)C(=O)N(C)[C@H]1CC[C@H](CC(=O)Nc3ccc4c(c3)CCCC4)O[C@@H]1CO2`, the entry is “active”.

Regarding `Cc1noc(C)c1S(=O)(=O)N(C)C[C@H]1Oc2ccc(NC(=O)Nc3ccc4c(c3)OCO4)cc2C(=O)N([C@H](C)CO)C[C@@H]1C`, the cytotoxicity call is “inactive”. As for `COc1ccc(S(=O)(=O)Nc2ccc3c(c2)C(=O)N([C@H](C)CO)C[C@H](C)[C@@H](CN(C)Cc2ccc(C(=O)O)cc2)OCCCC[C@H](C)O3)cc1`, the entry is “inactive”; as for `C[C@H]1CN([C@@H](C)CO)C(=O)c2cccc(NC(=O)Nc3ccc4c(c3)OCO4)c2O[C@H]1CN(C)Cc1ccc(Oc2ccccc2)cc1`, “inactive”. For the compound `C[C@@H]1CN([C@H](C)CO)C(=O)c2cccc(NC(=O)Nc3ccc(C(F)(F)F)cc3)c2O[C@@H]1CN(C)S(=O)(=O)c1ccc(Cl)cc1`, the cytotoxicity call is “inactive”. As for `COc1ccc(cc1)S(=O)(=O)N1CC[C@]2(CC1)CN([C@@H](CO)c1c2c2ccc(cc2n1C)OC)C(=O)CN(C)C`, the entry is “inactive”; as for `CN[C@H]1CC[C@@H](c2ccc(Cl)c(Cl)c2)c2ccccc21`, “inactive”. As for `C[C@H](CO)N1C[C@H](C)[C@H](CN(C)C(=O)NC2CCCCC2)Oc2ccc(NS(=O)(=O)c3cn(C)cn3)cc2C1=O`, the entry is “inactive”. Regarding `C[C@H](CO)N1C[C@H](C)[C@H](CN(C)S(=O)(=O)c2cccs2)Oc2ncc(C#CC(C)(C)O)cc2C1=O`, the cytotoxicity call was “inactive”. Then `C1CCN2CC3CC(CN4CCCCC34)C2C1.O=S(=O)(O)O` (centres undefined), with “inactive”.

Consider `CC[C@@]1(O)C[C@H](O[C@H]2C[C@H](N(C)C)[C@H](O[C@H]3C[C@H](O)[C@H](O[C@H]4CCC(=O)[C@H](C)O4)[C@H](C)O3)[C@H](C)O2)c2c(cc3c(c2O)C(=O)c2c(O)cccc2C3=O)[C@H]1C(=O)OC`, for which the cytotoxicity call was “active”. Consider `C[C@H](CO)N1C[C@H](C)[C@H](CN(C)S(=O)(=O)c2cn(C)cn2)Oc2ccc(NC(=O)CCCCCC(=O)Nc3ccccc3N)cc2C1=O`, for which the cytotoxicity call was “inactive”. Then `Cc1noc(C)c1S(=O)(=O)N(C)C[C@H]1Oc2ccc(NC(=O)NC3CCCCC3)cc2CC(=O)N([C@@H](C)CO)C[C@H]1C`, with “inactive”. Then `CC(C)C#Cc1ccc2c(c1)O[C@H](CN(C)C(=O)Cc1ccccn1)[C@H](C)CN([C@H](C)CO)S2(=O)=O`, with “inactive”; and `C[C@@H]1CN([C@H](C)CO)C(=O)Cc2cc(NC(=O)Nc3ccc(C(F)(F)F)cc3)ccc2O[C@H]1CN(C)Cc1ccc(Oc2ccccc2)cc1`, with “active”; and `COc1ccccc1-c1cnc2c(c1)C(=O)N([C@@H](C)CO)C[C@H](C)[C@H](CN(C)C(=O)c1cccnc1)O2`, with “inactive”.

Turning to `COc1ccc(-c2nc(N3CCOCC3)c3sc(CN(C)c4ncc(C(=O)NO)cn4)cc3n2)cn1`, the cytotoxicity call was “active”.

`C[C@@H]1CCCCO[C@H](CN(C)Cc2ccncc2)[C@H](C)CN([C@@H](C)CO)C(=O)c2cc(NC(=O)c3ccccc3)ccc2O1`: the cytotoxicity call is “active”.

With `C[C@H](CO)N1C[C@H](C)[C@@H](CN(C)Cc2ccc(Oc3ccccc3)cc2)Oc2ccc(NC(=O)Nc3cccc4ccccc34)cc2C1=O`, the cytotoxicity call was “inactive”. As for `O=C(Nc1cccc2cccnc12)[C@@H]1[C@H](c2ccc(I)cc2)CC(=O)N1C(=O)OCc1ccccc1`, the cytotoxicity call was “inactive”. As for `COc1ccccc1C(=O)Nc1ccc2c(c1)C(=O)N(C)[C@H]1CC[C@H](CC(=O)NCc3ccc(Cl)c(Cl)c3)O[C@@H]1CO2`, the entry is “inactive”.

With `Cc1noc(C)c1S(=O)(=O)N(C)C[C@@H]1OCCCC[C@@H](C)Oc2ccc(NC(=O)Nc3ccc(F)cc3)cc2C(=O)N([C@@H](C)CO)C[C@H]1C`, the cytotoxicity call was “inactive”.
